# According to PubChem BioAssay AID1851 (National Center for Advancing Translational Sciences (NCATS), 2009):
# Out of some 16,000 compounds screened, about 5,700 (36%) were called active. Another 24% or so got no clear call; they are omitted. Calls come from the whole dose curve; as a rule, active = well fitted curve in the direction sought with a large enough effect; inconclusive = small, poorly fitted or top-dose-only effect, or effect the other way; inactive = no such curve, though single readings can be large or run the other way. The list shows a part of the results.
# Molecular target: Cytochrome P450 1A2 (Homo sapiens) (UniProt P05177)
# Test: Cytochrome panel assay with activity outcomes
# Details: recombinant CYP, pro-luciferin dealkylation, luminescence, p450-cyp1a2; series mostly up to 57.1 µM; activity, negative = inhibition: at the top concentration
# % is set by controls: 0 for no effect and ±100 for the full control effect.
# Chain of Cytochrome P450 1A2 (Homo sapiens) (P05177 whole entry, looked up): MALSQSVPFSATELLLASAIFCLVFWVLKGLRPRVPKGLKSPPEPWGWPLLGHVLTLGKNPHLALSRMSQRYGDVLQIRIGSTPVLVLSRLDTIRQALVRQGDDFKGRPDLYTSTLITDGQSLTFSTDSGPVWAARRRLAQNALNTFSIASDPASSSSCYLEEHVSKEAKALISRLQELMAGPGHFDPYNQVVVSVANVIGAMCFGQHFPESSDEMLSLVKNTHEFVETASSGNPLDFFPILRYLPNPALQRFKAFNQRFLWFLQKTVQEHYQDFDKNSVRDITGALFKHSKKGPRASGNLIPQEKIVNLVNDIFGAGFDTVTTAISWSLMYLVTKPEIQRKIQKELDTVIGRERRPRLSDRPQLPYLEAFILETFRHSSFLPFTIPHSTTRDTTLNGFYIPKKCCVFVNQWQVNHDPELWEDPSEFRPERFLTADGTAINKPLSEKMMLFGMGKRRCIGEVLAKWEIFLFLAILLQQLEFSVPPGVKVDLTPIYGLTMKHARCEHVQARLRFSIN
Compound,"activity, negative = inhibition",AC50
C/C(CCN1CCCCc2nc(C)c(C)cc21)=N\O[C@@H](C)c1cc(-c2c(C)cc(C)cc2C)no1,2.23% [at 11.4 µM] (inactive),
O=c1c2ccccc2nc2n1C(CSc1ccc(F)cc1)CN2 (configuration not stated),3.12% (inactive),
O=C(c1cc(C(F)(F)F)cc(C(F)(F)F)c1)N1CCC[C@@]2(CCN(c3ccccc3)C2)C1,-17.8% (inactive),
CO[C@@H]1COC(=O)C/C=C\[C@@H](C)[C@@H]2C=C[C@H](O)[C@@H](COC(=O)CCC[C@H]1C)O2,1.73% [at 11.4 µM] (inactive),
CCn1c(SCc2ccc(C#N)cc2)nnc1-c1ccc(S(=O)(=O)N2CCCCC2)cc1,,inactive
CNC(=O)c1nnn(Cc2ccccc2)c1NC(=O)C(F)(F)F,-22.4% (inactive),
Cc1ccc([C@@H](O)c2cnc(C)n2Cc2ccccc2)cc1,-10.8% [at 11.4 µM] (inactive),
Cc1cc(C)n(-c2nnc(C)n2/N=C/c2ccccc2OCc2ccccc2Cl)n1,,2 µM (active)
O=C(N/N=C/c1cccc(Oc2ccccc2)c1)c1cccc(Br)c1,,0.891 µM (active)
CC(C)NC(=O)CC(=O)N/N=C/c1ccc(F)cc1,,15.8 µM (active)
COC(=O)[C@@]1(Cc2ccc(F)cc2)[C@@H]2[C@@H](CC(=O)[C@H]2CC(=O)C(=O)N(C)C)CN1C(=O)c1ccccc1,-11.5% (inactive),
CC(C)(C)C1CCc2c(C(=O)N/N=C/c3cccs3)csc2C1 (configuration not stated),-23.6% (inactive),
O=C(Nc1ccccc1N1CCOCC1)c1ccc([N+](=O)[O-])cc1,-29.5% (inactive),
COc1ccc(NC(=O)C2c3cc(OC)c(OC)cc3C(=O)N(C)C2c2cccnc2)cc1OC (configuration not stated),-41.4% (inactive),
COc1ccccc1CNc1ncnc2ccc(-c3cccnc3)cc12,,0.316 µM (active)
C=C(C)C1CC=C(C)/C(=N/NC(=O)c2ccc(NC(=O)c3cccc(C)c3)cc2)C1 (configuration not stated),-8.69% (inactive),
N=C(N)SCc1cccc2c(=O)cc(-c3ccccc3)oc12,,0.126 µM (active)
Cc1ccc(S(=O)(=O)NCc2ccccc2)cc1,,0.501 µM (active)
Cc1ccccc1Cn1cc(NC(=O)CSc2nc3c(c(C(F)(F)F)n2)CCc2ccccc2-3)cn1,,7.08 µM (active)

Compound,"activity, negative = inhibition",AC50
Nc1ccn([C@@H]2CC[C@H](CO)O2)c(=O)n1,-8.58% [at 25.6 µM] (inactive),
O=C(O)[C@@H]1[C@@H]2C[C@@H]3[C@@H](OC(=O)[C@@H]31)[C@H]2Br,-4.92% [at 11.4 µM] (inactive),
COc1cccc(Nc2ncc3nc(C)c(=O)n(CCC#N)c3n2)c1,,1.26 µM (active)
CCOC(=O)c1c(C)nc2c(c1-c1ccccc1)C(=O)CCC2,,0.282 µM (active)
Cc1ccc(CCN2CC(C(=O)NCCN3CCCCCC3)CC2=O)cc1 (configuration not stated),-17% (inactive),
Cc1cc(NCc2ccccn2)ccc1Br,,4.47 µM (active)
Cc1cccc(C(=O)NC(=S)N2CCN(C)CC2)c1,-21.4% (inactive),
COC(=O)c1ccc(C(NC(=O)c2ccco2)[C@]2(C)C[C@H]2C2CCCCC2)cc1 (some centres not stated),-13.3% (inactive),
CCN(CC)S(=O)(=O)c1ccc2c3c(cccc13)C(=O)S2,,1.26 µM (active)
COCCn1c(=O)c(-c2ccc(F)cc2)nc2cnc(Oc3ccccc3)nc21,,0.794 µM (active)
O=C(Nc1cccc(OC(=O)c2cccnc2)c1)c1cccnc1,,7.08 µM (active)
CCc1ccc(-c2cc(C(=O)NCc3ccco3)c3ccccc3n2)s1,,3.55 µM (active)
CCOC(=O)CSc1nc2c(cnn2-c2ccc(C)cc2)c(=O)[nH]1,,0.562 µM (active)
O=CN1CCN(C[C@H](O)CN2CCCCC2)CC1,-17.6% [at 2.29 µM] (inactive),
CN(C)CC/C=C1\c2ccccc2COc2ccccc21,,15.8 µM (active)
CC(Cc1ccccc1)NC(=O)CSc1nc2nc3c(cc2c(=O)n1-c1ccccc1)COC(C)(C)C3 (configuration not stated),-3.43% (inactive),
Fc1ccc([C@H]2CCNC[C@H]2COc2ccc3c(c2)OCO3)cc1,,3.16 µM (active)
COc1ccc(N2CCN(C(CNC(=O)C3CCCCC3)c3cccnc3)CC2)cc1 (configuration not stated),-27.8% (inactive),
Cc1cccc(-c2noc(-c3cc4ccccc4oc3=O)n2)c1,,3.16 µM (active)

Compound,"activity, negative = inhibition",AC50
Cc1cccc(CNc2ncncc2-c2ccccc2C)c1,,2.51 µM (active)
Cc1ccc2nc(NC(=O)CSCC(=O)OCC(=O)c3ccc(Br)cc3)sc2c1,,8.91 µM (active)
COc1ccc(C2/C(=C(/O)c3ccc(Cl)cc3)C(=O)C(=O)N2CCN2CCOCC2)c(OC)c1 (configuration not stated),-25.5% (inactive),
COc1cccc(-c2nnc3n2N=C(C(C)(C)C)CS3)c1,,2.82 µM (active)
COn1c(SCc2ccc(C)cc2C)nc2ccccc2c1=O,,8.91 µM (active)
COC(=O)c1cc(NC(=O)/C=C/c2ccc3c(c2)OCO3)cc(C(=O)OC)c1,,12.6 µM (active)
COc1ccccc1/C=C/C(=O)c1c2c(c(C)[nH]c1=O)CCCC2,,12.6 µM (active)
CN(C)c1ncc2nc(CCc3ccccc3)c(=O)n(Cc3cccs3)c2n1,,1.58 µM (active)
CCCCCCCCCCCCCCCCCC(=O)O[C@H](CC(=O)O)C[N+](C)(C)C,4.66% (inactive),
C/C(CCN1CCc2nc(-c3ccccc3)c(-c3ccccc3)cc2C1)=N\O[C@@H](C)CN1CCCCc2nc(C)c(C)cc21,-10.7% [at 11.4 µM] (inactive),
CCN1C(=O)[C@H]2[C@H]3[C@H](O)[C@H](O)C/C(=N/OC[C@@H](O)COCc4ccco4)[C@@H]3CC[C@@H]2C1=O,-5.56% [at 11.4 µM] (inactive),
COC(=O)Cc1c(C)nc2nc(NCc3ccccc3OC)[nH]n2c1=O,-20.2% (inactive),
O=S(=O)(O)c1cc(O)c2c(N=Cc3ccccc3O)cc(S(=O)(=O)O)cc2c1,-23.7% [at 2.29 µM] (inactive),
CC(C)=CCc1c2c(c3occ(-c4ccc(O)c(O)c4)c(=O)c3c1O)C=CC(C)(C)O2,-3.01% [at 2.29 µM] (inactive),
CC(C)OC(=O)CN1CCN(C2c3ccccc3-c3ccccc32)CC1,,12.6 µM (active)
O=C(c1cnn(-c2ccccc2)c1)c1ccc2ccccc2c1O,,2.51 µM (active)
COc1ccc(CN[C@H](C)C(=O)O)cc1,-2.04% [at 11.4 µM] (inactive),
COC(Cc1nnc(SC)n1-c1ccc(Cl)cc1)OC,20% (inactive),
COc1ccc(O[C@H]2C=C[C@@H](c3ccccc3)O[C@@H]2CON=C(C)C)cc1,-2.27% [at 11.4 µM] (inactive),
